Caspase-7 inhib: caspase-7 (human) inhibition, allosteric or competitive | AID 889 | Potency, µM (highest dose often 57.5 µM), inactives show at the top dose activity change, negative = inhibition, hits mostly inhibitors | P55210 | 0.02% of 75,000 active | recombinant caspase-7, Ac-DEVD-AFC fluorescence rate; active = well fitted inhibition curve with a large enough effect in the main read-out, with a control signal flat, not every such curve was filed as active; inconclusive = small, poorly fitted or top-dose-only effect, or a change in a side signal; also: % of control where 0% means no effect
IkB sig inh: inhibitors of IkB signaling in ABC-DLBCL cells. Potency, µM (doses to about 57.1 µM), without a hit: at the top dose IkBa stabilization activation. AID 445. 0.04% of 110,000 active. ABC-DLBCL IkBa-CBG/CBR dual luciferase ratio, 4 h; response scale: scaled: untreated 0%, proteasome inhibitor 100%; active = well fitted curve in the direction sought with a large enough effect in the signal ratio, not every such curve was filed as active; inconclusive = small, poorly fitted or top-dose-only effect, or a change in a side signal; the % refers to the signal ratio;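 also: the direction sought is a rising ratio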
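Luminescence ratio of IκBα-fused green versus native red beetle luciferase in OCI-Ly3 cells, 4 h post-doxycycline with compound; red signal alone, scaled from basal (0%) to zero light (-100%), flagged nonspecific or cytotoxic effects.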
Caspase-1 inhib: caspase-1 (human) inhibition, allosteric or competitive | Caspase-1 enzyme, Ac-WEHD-AFC fluorogenic rate | Potency, µM (top dose mostly 57.5 µM), without a hit: top-dose activity change, negative = inhibition, hits mostly inhibitors | 0.03% of 75,000 active;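 also: plate controls were vehicle for no effect and no substrate for full effect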
p53ts 39C tox: cytotoxicity in p53ts cells at nonpermissive temperature | H1299-p53A138V viability at 39C, ATP luminescence, 24 h | 1.5% of 130,000 active | Potency, µM (series often up to 46.1 µM), without a hit: at the highest dose activity change, negative = cell killing, actives largely listed as cytotoxic; also: % is scaled to controls: 0 for no effect and ±100 for the full control effect; nearly all actives have a fitted effect of over 55% in size
p53ts 32C tox: cytotoxicity in p53ts cells at permissive temperature; H1299-p53A138V at 32C, ATP luminescence viability, 24 h; Potency, µM (doses to about 46.1 µM), without a hit: top-dose activity change, negative = cytotoxicity, hits mostly cytotoxic; 0.93% of 130,000 active;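 also: 0% = DMSO and -100% = full killing by reference compound; nearly all actives have a fitted effect of over 55% in size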
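Cells: H1299 p53ts (A138V), 600/well, pre-incubated 16–30 h at 37C. Cpd up to 46 uM, 24 h, 32C. Readout: ATPlite luminescence, 20 min RT. Normalization: DMSO vs tamoxifen 100 uM. AC50 by Hill equation.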
FLuc inh: blocks Photinus pyralis firefly luciferase activity; P08659; purified firefly luciferase, luminescence, 8 min; Potency, µM (titrated, usually from 57.1 µM), without a hit: top-dose activity change, negative = inhibition, usual class: inhibitors; 2.2% of 72,000 active; also: % is scaled to controls: 0 for no effect and ±100 for the full control effect; nearly all actives have a fitted effect of over 40% in size
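Compounds were tested as concentration series (qHTS) against purified P. pyralis luciferase with luciferin and 10 uM ATP in 50 mM imidazole pH 7.2, 50 mM KCl, 7 mM MgCl2, 0.01% Tween 20, 0.05% BSA. Luminescence was read after 8 min at ambient temperature.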
* = called active by the depositor; [ ] = remark or other dose. Hits are enriched below; roughly 2.5% of the tested compounds scored in any of these assays. Unless noted, calls follow the shape of the dose curve; as a rule, active = well fitted curve in the direction sought with a large enough effect; inconclusive = small, poorly fitted or top-dose-only effect, or another doubt; inactive = no such curve, though single readings can be large; an effect the other way counts as inactive or inconclusive. Potency is read from the fitted curve at half-maximal effect.

What do the screens show for `Cc1[nH]n2c(=O)c3c(nc2c1-c1ccc(Cl)cc1)CCC3`?
Caspase-7 inhib: -1%; IkB sig inh: 3%; Caspase-1 inhib: 0%; p53ts 39C tox: -7%; p53ts 32C tox: -6%; FLuc inh: 1%

How did COc1ccc(OCC(=O)Nc2ccc3c(c2)nc(CCNC(=O)c2ccco2)n3C)cc1 do in these assays?
IkB sig inh: 2%; p53ts 39C tox: 8%; p53ts 32C tox: 1%

Results for CCOc1ccc(S(=O)(=O)N2CCc3ccccc3C2)cc1 ?
Caspase-7 inhib: -7%; IkB sig inh: 3%; Caspase-1 inhib: -3%; p53ts 39C tox: -5%; p53ts 32C tox: -6%; FLuc inh: -1%

Results for COc1ccc(-c2coc3cc(O)cc(O)c3c2=O)cc1 ?
Caspase-7 inhib: 0%; IkB sig inh: -2%[11.4 µM]; Caspase-1 inhib: -2%; p53ts 39C tox: inconclusive; p53ts 32C tox: inconclusive; FLuc inh: -16%[25.5 µM]

How did Cc1cc(C(=O)CSc2nc3ccccc3[nH]2)c(C)n1C do in these assays?
Caspase-7 inhib: -1%; IkB sig inh: 0%; Caspase-1 inhib: 0%; p53ts 39C tox: -18%; p53ts 32C tox: -15%; FLuc inh: 16µM*

How did Cc1cccc(N2CCN(C(=O)C3CCN(C(=O)c4cc5sccc5n4C)CC3)CC2C)c1 (configuration not stated) do in these assays?
IkB sig inh: inconclusive; p53ts 39C tox: 13µM*; p53ts 32C tox: -11%

Results for Cn1cccc1-c1nc2ccc(NC(=O)c3ccco3)cc2[nH]1 ?
Caspase-7 inhib: 0%; IkB sig inh: inconclusive; Caspase-1 inhib: -2%; p53ts 39C tox: -5%; p53ts 32C tox: -6%; FLuc inh: inconclusive

What do the screens show for `CC(=O)c1cccc(Nc2cc(C)nc3nc(Cc4ccccc4)nn23)c1`?
IkB sig inh: inconclusive; p53ts 39C tox: -24%; p53ts 32C tox: -4%

Results for CSc1ccc(CNc2ccccn2)cc1 ?
Caspase-7 inhib: 0%; IkB sig inh: 0%; Caspase-1 inhib: 1%; p53ts 39C tox: -28%; p53ts 32C tox: inconclusive; FLuc inh: 16µM*

How did Cc1sc2ncnc(SCc3ccco3)c2c1C do in these assays?
Caspase-7 inhib: 0%; IkB sig inh: inconclusive; Caspase-1 inhib: 0%; p53ts 39C tox: 5%; p53ts 32C tox: 3%; FLuc inh: 1%

Results for Cc1ccc(C)c(N2CCN(CCCNC(=O)c3ccc4nc(CCc5ccccc5)oc4c3)CC2)c1 ?
IkB sig inh: inconclusive; p53ts 39C tox: 25µM*; p53ts 32C tox: -27%

How did CCOC(=O)C1CCCN(c2ncnc3c2cnn3-c2cccc(C)c2)C1 (configuration not stated) do in these assays?
Caspase-7 inhib: -2%; IkB sig inh: 1%; Caspase-1 inhib: -1%; p53ts 39C tox: -12%; p53ts 32C tox: -15%; FLuc inh: -15%

How did Cc1nn2c(-c3ccccc3)cc(-c3ccccc3)nc2c1-c1ccc(Cl)cc1 do in these assays?
IkB sig inh: -2%; p53ts 39C tox: 12%; p53ts 32C tox: -8%

How did Fc1ccc(Nc2nc(-c3ccncc3)nc3ccccc23)cc1F do in these assays?
p53ts 39C tox: 4%

What do the screens show for `CCN(CC)c1cc(C)c2cc(NC(=O)c3cccc(F)c3)ccc2n1`?
IkB sig inh: inconclusive; p53ts 39C tox: -6%; p53ts 32C tox: -18%

How did O=C(COC(=O)c1cnccn1)c1ccc2c(c1)CCCC2 do in these assays?
Caspase-7 inhib: 1%; IkB sig inh: -1%; Caspase-1 inhib: -1%; p53ts 39C tox: -10%; p53ts 32C tox: -15%; FLuc inh: 20µM*

Results for CC(=O)NC(Cc1c[nH]c2ccccc12)C(=O)OCC(=O)Nc1cc(C)on1 (configuration not stated) ?
Caspase-7 inhib: 1%; IkB sig inh: -1%; Caspase-1 inhib: -3%; p53ts 39C tox: 7%; p53ts 32C tox: -7%; FLuc inh: 1%

What do the screens show for `CCc1ccc2c(c1)c(=O)c(C(=O)c1ccccc1)cn2CC(=O)Nc1ccc(C)c(Cl)c1`?
IkB sig inh: inconclusive; p53ts 39C tox: 16µM*; p53ts 32C tox: -22%

How did COc1cccc(OC(=O)CSc2nnc(-c3ccccc3OC)o2)c1 do in these assays?
IkB sig inh: -1%; p53ts 39C tox: -3%; p53ts 32C tox: 1%

What do the screens show for `O=C(CSc1nc2c(oc3ccccc32)c(=O)[nH]1)Nc1cccc(Cl)c1`?
IkB sig inh: inconclusive; p53ts 39C tox: 7.9µM*; p53ts 32C tox: 10µM*

Results for Clc1ccc(C2=Nn3c(nnc3-c3n[nH]c4c3CCC4)SC2)cc1Cl ?
Caspase-7 inhib: -9%; IkB sig inh: 6%; Caspase-1 inhib: -8%; p53ts 39C tox: 13µM*; p53ts 32C tox: 48%; FLuc inh: 1%

How did N#C/C(=C\c1ccc2c(c1)OCCO2)C(=O)NC1CCCCC1 do in these assays?
p53ts 39C tox: 1%; p53ts 32C tox: -12%

Results for CC1(C)CC(=O)C(CCCN2C(=O)c3ccccc3C2=O)C(=O)C1 ?
FLuc inh: 1%[25.5 µM]

How did COC(=O)c1ccc(CN2CCN(Cc3ccc(C(=O)OC)o3)CC2)o1 do in these assays?
Caspase-7 inhib: 6%; IkB sig inh: -1%; Caspase-1 inhib: -1%; p53ts 39C tox: -9%; p53ts 32C tox: 7%; FLuc inh: 3%

What do the screens show for `CC(C)C(=O)Nc1cccc(NC(=O)c2cc3ccccc3o2)c1`?
Caspase-7 inhib: -2%; IkB sig inh: inconclusive; Caspase-1 inhib: 0%; p53ts 39C tox: inconclusive; p53ts 32C tox: inconclusive; FLuc inh: 13µM*

How did Cc1cc(C)cc(NC(=O)Cn2cc(C(=O)C3CCCCC3)c3ccccc32)c1 do in these assays?
IkB sig inh: 13%; p53ts 39C tox: 10µM*; p53ts 32C tox: inconclusive

Results for Cc1nn2cc(-c3ccc(OC(C)C)cc3)nc2s1 ?
IkB sig inh: -4%; p53ts 39C tox: 10µM*; p53ts 32C tox: 13µM*

Results for Clc1cc(Cl)c(OCc2nc(-c3ccccn3)no2)cc1Cl ?
Caspase-7 inhib: -9%; IkB sig inh: 0%; Caspase-1 inhib: -3%; p53ts 39C tox: inconclusive; p53ts 32C tox: inconclusive; FLuc inh: 13µM*

How did Cc1ccc(NC(=O)Cn2c(=O)n(Cc3ccco3)c(=O)c3ccc(C(=O)NC4CCCC4)cc32)c(C)c1 do in these assays?
IkB sig inh: -1%; p53ts 39C tox: 13µM*; p53ts 32C tox: -27%

Screening data as filed in PubChem BioAssay.
